Experimental findings from PubChem BioAssay (Tox21) are described below.

Values joined by “and” are separate entries in the source; they are usually repeats but may differ in a detail not shown here. Equal values may be shown once. Results filed as inconclusive are left out. A structure can be active in one record and inactive in another. Active and inactive are the calls of the source. Unless noted, the call rests on the fitted dose curve; in most records, active means well fitted curve in the direction sought with a large enough effect in the repeat runs; inconclusive means weak or mixed curves; inactive means no such curve, though single readings can be large; an effect the other way counts as inactive or inconclusive.

Assay [1] addresses Retinoic acid receptor RXR-alpha (Homo sapiens) (UniProt P19793). Kind of assay: qHTS assay to identify small molecule agonists of the RXR signaling pathway (AID 1159527; calls by dose curve; further: nearly all actives have a fitted effect of over 35% in size; further: potency means the concentration at half of the fitted maximal effect). In outline:
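GeneBLAzer RXR-alpha-UAS-bla HEK 293T cells in medium with 2% charcoal-stripped FBS, pre-incubated 5 hr at 37 C, then exposed to compounds 16 hr. Beta-lactamase reporter read by FRET substrate, 2 hr room temperature, 460/530 nm emission.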

Assay [2] in a line: qHTS assay to identify small molecule agonists of the RXR signaling pathway - cell viability counter screen (AID 1159529). Further: series mostly up to about 77 µM; nearly all actives have a fitted effect of over 50% in size. In outline:
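RXR-alpha-UAS-bla HEK 293T cells in medium with 2% charcoal-stripped FBS were preincubated 5 hr, then exposed to compounds for 16 hr at 37 C. Viability was read as CellTiter-Glo luminescence after 30 min at room temperature.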

Assay [3] can be described thus: qHTS assay to identify small molecule antagonists of the retinoid acid receptor (RAR) signaling pathway - cell viability counter screen (AID 1159551). Further: nearly all actives have a fitted effect of over 35% in size. In outline: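 C3RL4 RARE-luciferase cells, 1,000/well, incubated overnight, then dosed with compound plus 1 uM retinol (final). After 6 hr at 37 C, viability read by CellTiter-Glo ATP luminescence following 30 min at room temperature.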

A short description of assay [4]: qHTS assay to identify small molecule antagonists of the retinoic acid receptor (RAR) signaling pathway (AID 1159552; further: nearly all actives have a fitted effect of over 50% in size; further: potency means the concentration at half of the fitted maximal effect). Put shortly: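 RARE-luc C3RL4 cells; cpds + 1 uM (final) retinol, 6 hr, 37 C/5% CO2; luciferase reagent, 30 min RT, luminescence readout. Inhibitors of retinol-driven signal scored.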
A short description of assay [5]: qHTS assay to identify small molecule agonists of the retinoic acid receptor (RAR) signaling pathway (AID 1159553). Further: potency means the concentration at half of the fitted maximal effect. In outline: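 C3RL4 RARE-luciferase cells were seeded at 1,000/well and grown overnight at 37 C, then exposed to compounds for 6 hr at 37 C, 5% CO2. Luciferase reagent was added and luminescence was read after 30 min at room temperature.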
Assay [6] is described as follows: qHTS assay to identify small molecule antagonists of the estrogen related receptor (ERR) signaling pathway from Tox21 library - cell viability counter screen (AID 1224834). Further: nearly all actives have a fitted effect of over 30% in size. Further: potency means the concentration at half of the fitted maximal effect. Put shortly:
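ERR reporter cells, 2,000 per well, rested 6 h, then exposed to compound in DMSO for 17.5 hours at 37 C. Viability read as fluorescence after 30 min with CellTiter-Fluor.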

The target of assay [7] is Luciferin 4-monooxygenase (Photinus pyralis) (UniProt P08659). Kind of assay: qHTS assay to identify small molecule inhibitors of firefly luciferase (AID 1224835). Further: nearly all actives have a fitted effect of over 25% in size. Further: potency means the concentration at half of the fitted maximal effect. Put shortly: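 Biochemical qHTS: compounds run as interplate titrations against purified firefly enzyme, with D-luciferin and ATP each at its KM concentration. Light output recorded by CCD imaging.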
Sequence of Luciferin 4-monooxygenase (Photinus pyralis) (P08659 whole entry, looked up): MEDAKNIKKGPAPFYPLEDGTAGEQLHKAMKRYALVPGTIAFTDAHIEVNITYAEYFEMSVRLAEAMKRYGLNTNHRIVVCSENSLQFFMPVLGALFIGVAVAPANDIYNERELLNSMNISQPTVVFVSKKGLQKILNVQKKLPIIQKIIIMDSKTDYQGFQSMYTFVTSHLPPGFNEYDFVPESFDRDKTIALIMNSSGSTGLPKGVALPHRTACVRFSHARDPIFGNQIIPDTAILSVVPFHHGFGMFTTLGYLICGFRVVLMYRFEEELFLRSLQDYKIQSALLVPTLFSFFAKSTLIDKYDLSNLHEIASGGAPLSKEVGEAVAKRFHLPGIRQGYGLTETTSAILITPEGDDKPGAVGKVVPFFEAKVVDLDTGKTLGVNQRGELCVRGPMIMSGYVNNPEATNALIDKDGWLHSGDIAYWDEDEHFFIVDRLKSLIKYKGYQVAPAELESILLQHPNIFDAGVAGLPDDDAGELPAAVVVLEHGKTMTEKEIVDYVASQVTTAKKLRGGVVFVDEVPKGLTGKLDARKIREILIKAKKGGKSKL
The nature of assay [8]: qHTS assay to identify small molecule agonists of the constitutive androstane receptor (CAR) signaling pathway - cell viability counter screen (AID 1224836). Further: series mostly up to about 92 µM; nearly all actives have a fitted effect of over 45% in size. Put shortly:
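HepG2 cells stably carrying hCAR and a CYP2B6-2.2kb reporter were plated 4 h, then given compounds at 15 concentrations plus PK11195 (final 0.75 uM). After 23 h at 37 C, viability was read by CellTiter-Fluor fluorescence.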

A short description of assay [9]: qHTS assay to identify small molecule antagonists of the constitutive androstane receptor (CAR) signaling pathway - cell viability counter screen (AID 1224837). Further: series mostly up to about 92 µM; nearly all actives have a fitted effect of over 45% in size. In outline: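 HepG2 cells stably carrying hCAR and CYP2B6-2.2kb reporter, stimulated with 50 nM CITCO and compounds at 15 concentrations for 23 h at 37 C. Viability measured by CellTiter-Fluor fluorescence.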

The target of assay [10] is Nuclear receptor subfamily 1 group I member 3 (Homo sapiens) (UniProt Q14994). Briefly: qHTS assay to identify small molecule antagonists of the constitutive androstane receptor (CAR) signaling pathway (AID 1224838). Further: nearly all actives have a fitted effect of over 40% in size. Further: potency means the concentration at half of the fitted maximal effect. Put shortly:
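HepG2 cells stably carrying hCAR and a CYP2B6-2.2kb luciferase reporter, seeded 4 hrs before compound (15 concentrations). Stimulated with 50 nM CITCO for 24 hr at 37 C. ONE-Glo luminescence read after 30 min at room temperature.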

Assay [11] has the same target. Kind of assay: qHTS assay to identify small molecule agonists of the constitutive androstane receptor (CAR) signaling pathway (AID 1224839). Further: nearly all actives have a fitted effect of over 15% in size. Further: potency means the concentration at half of the fitted maximal effect. Put shortly: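 HepG2 cells stably expressing hCAR and a CYP2B6-2.2kb luciferase reporter were treated with compounds at 15 concentrations plus 0.75 uM PK11195 (final) for 24 h at 37 C; luminescence was read after ONE-Glo addition.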

Assay [12] can be described thus: qHTS assay to identify small molecule antagonists of the estrogen related receptor signaling pathway with the pleiotropic PPARgamma coactivator (PGC) from Tox21 10K library - cell viability counter screen (AID 1224840; active means well fitted cell-killing curve with a large enough effect in the repeat runs, not every such curve was filed as active; further: nearly all actives have a fitted effect of over 40% in size; further: potency means the concentration at half of the fitted maximal effect). Put shortly: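 PGC/ERR cells (2,000/well) plated 6 h, then compound-treated for 17.5 h at 37 C. Viability measured by CellTiter-Fluor fluorescence after 30 min at 37 C, multiplexed with the pathway assay.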

Assay [13] can be described thus: qHTS assay to identify small molecule agonists of the estrogen related receptor signaling pathway with the pleiotropic PPARgamma coactivator (PGC) from Tox21 10K library (AID 1224842). Further: nearly all actives have a fitted effect of over 15% in size. Put shortly: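 PGC/ERR reporter cell line, 2,000 cells per well, incubated 6 h at 37 C before 23 nL compound in DMSO was added. After 18 h at 37 C, One-Glo luminescence read following 30 min at room temperature.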

Assay [14] is described as follows: qHTS assay to identify small molecule antagonists of the estrogen related receptor (ERR) signaling pathway - cell viability counter screen (AID 1224818). Further: series mostly up to about 46 µM. Put shortly: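 ERR cells, 2,000 per well, compound added after 6 h and incubated 17.5 h at 37 C. Viability read by CellTiter-Fluor fluorescence after a further 30 min at 37 C.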
Assay [15] is described as follows: qHTS assay to identify small molecule antagonists of the estrogen related receptor signaling pathway with the pleiotropic PPARgamma coactivator (PGC) cell viability counter screen (AID 1224822; further: series mostly up to about 46 µM). Put shortly:
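PGC/ERR cells rested 6 h, then compound-treated 17.5 h at 37 C. CellTiter-Fluor added for 30 min at 37 C, viability measured by fluorescence intensity.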

Sequence of Retinoic acid receptor RXR-alpha (Homo sapiens) (P19793 whole entry, looked up): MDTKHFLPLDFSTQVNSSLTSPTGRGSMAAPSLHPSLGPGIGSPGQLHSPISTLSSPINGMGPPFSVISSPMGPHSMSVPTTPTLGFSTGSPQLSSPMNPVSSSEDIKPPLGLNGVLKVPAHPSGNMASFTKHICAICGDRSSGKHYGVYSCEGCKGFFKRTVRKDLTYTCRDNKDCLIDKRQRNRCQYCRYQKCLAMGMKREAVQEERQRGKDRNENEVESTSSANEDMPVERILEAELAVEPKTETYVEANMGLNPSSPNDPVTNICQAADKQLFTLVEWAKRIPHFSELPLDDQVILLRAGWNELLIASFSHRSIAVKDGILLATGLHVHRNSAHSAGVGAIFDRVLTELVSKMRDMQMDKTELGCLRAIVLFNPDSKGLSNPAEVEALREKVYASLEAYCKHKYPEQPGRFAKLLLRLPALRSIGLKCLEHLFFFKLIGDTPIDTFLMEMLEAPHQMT
Sequence of Nuclear receptor subfamily 1 group I member 3 (Homo sapiens) (Q14994 whole entry, looked up): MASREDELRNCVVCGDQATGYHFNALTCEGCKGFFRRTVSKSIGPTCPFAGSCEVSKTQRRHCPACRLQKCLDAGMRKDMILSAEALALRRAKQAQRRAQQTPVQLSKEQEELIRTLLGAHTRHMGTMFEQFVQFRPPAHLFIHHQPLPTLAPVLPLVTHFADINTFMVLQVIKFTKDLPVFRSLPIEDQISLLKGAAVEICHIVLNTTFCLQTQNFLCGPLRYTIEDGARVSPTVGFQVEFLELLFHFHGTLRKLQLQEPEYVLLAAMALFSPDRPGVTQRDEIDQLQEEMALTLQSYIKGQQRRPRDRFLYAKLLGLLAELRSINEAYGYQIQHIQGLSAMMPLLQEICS

Regarding `CN(C)C(=O)Cl`, the Potency result in assay [1], in assay [4], in [5], in [6], in assay [7] and in assay [8] was “inactive” each time. For the same compound, the Potency entry in [9], in [10], in assay [11], in [12] and in assay [13] was “inactive” each time. Also, the compound was called inactive in [2] and in assay [3].
Take `Cc1ccc(N)cc1`: the Potency entry in assay [1] is “inactive and 19.5 µM (active)”; in assay [5], 61.5 µM (active) and inactive; in [11], 2.45 µM (active). Moreover, the compound was called inactive in assay [2] and in assay [3]. In addition, the Potency entry in assay [4], in assay [6], in assay [7], in assay [8], in assay [9] and in assay [10] was “inactive” throughout. The Potency entry in assay [12] and in [13] was “inactive” throughout.
For the compound `COc1cc(-c2ccc(N)c(OC)c2)ccc1N`, the Potency result in assay [1], in [5], in [8], in assay [9], in [10] and in [13] was “inactive” throughout. Moreover, the call in [2] and in assay [3] was inactive. Moreover, the Potency result in [4] is “inactive and 58.3 µM (active)”; in assay [6], 52 µM (active); in assay [7], 31.8 µM (active) and inactive; in [11], 54.7 µM (active) and 58.3 µM (active); in assay [12], “inactive and 29.2 µM (active)”.
With `CCOc1ccc(N)cc1`, the Potency is 11 µM (active) and inactive in assay [1]; “inactive and 79.6 µM (active)” in assay [7]. The outcome in assay [2] and in [3] was inactive. The Potency result in [4], in [5], in [6], in assay [8], in assay [9] and in assay [10] was “inactive” each time. The Potency entry in [11], in assay [12] and in assay [13] was “inactive” in each case.
As for `CCSC(=O)N1CCCCCC1`, the Potency entry in assay [1], in assay [4], in assay [5], in assay [6], in assay [7] and in assay [8] was “inactive” each time. For the same compound, the Potency entry in assay [9], in [11], in assay [12] and in assay [13] was “inactive” throughout. For the same compound, the result in assay [2] and in [3] was inactive. The Potency in [10] is 26.5 µM (active) and inactive.
`CNC(=O)O/N=C(\SC)C(=O)N(C)C`: the Potency entry in [1], in assay [4], in [5], in [6], in assay [7] and in assay [8] was “inactive” throughout. Besides, the Potency result in [9], in assay [10], in assay [11], in assay [12] and in [13] was “inactive” in each case. The outcome in [2] and in [3] was inactive.
Regarding `CN(C)C(=O)C(c1ccccc1)c1ccccc1`, the Potency entry in assay [1], in assay [4], in assay [5], in [6], in assay [7] and in [8] was “inactive” in each case. For the same compound, the Potency result in assay [9], in [10] and in assay [12] was “inactive” in each case. In addition, the result in [2] and in assay [3] was inactive. In addition, the Potency in assay [11] was 26.9 µM (active) and 12.2 µM (active).
Regarding `Clc1cnc(Oc2ccc(Oc3ncc(Cl)cc3Cl)cc2)c(Cl)c1`, the Potency result in [1], in assay [4], in [5], in assay [6], in assay [7] and in assay [8] was “inactive” each time. Moreover, the Potency result in assay [9], in [10], in assay [11] and in assay [12] was “inactive” in each case. Moreover, the compound was called inactive in [2], in assay [3], in assay [14] and in [15].
On to `Cc1ccc(N=C=O)cc1N=C=O`, for which the Potency entry in assay [1], in assay [4], in assay [5], in [6], in assay [8] and in assay [9] was “inactive” throughout. For the same compound, the Potency result in assay [10], in assay [11], in assay [12] and in [13] was “inactive” in each case. Moreover, the compound was classed as inactive in assay [2] and in assay [3]. Also, the Potency in assay [7] was 40.9 µM (active) and 63.1 µM (active) and inactive.
